This note sets out measurements from PubChem BioAssay AID2825 (Sanford-Burnham Center for Chemical Genomics, 2010).

In all, about 330,000 compounds went through this assay and about 1,300 (0.39%) were called active.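 The calls were made as follows: active = inhibition of 50% or more; inactive = inhibition below 50%.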 The full list was thinned out, with actives kept by preference.

The assay can be described thus: NALP3 inflammasome inhibitors in reconstituted yeast, primary screen, luminescence, uHTS (AID 2825).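 Also: plate controls were induced DMSO wells for no effect and uninduced yeast grown without galactose for full effect.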 Conditions: Yeast reconstituted NLRP3/ASC/caspase-1, beta-gal luminescence, 24 h; at 10 µM; stronger effect = higher value.
For `CCn1nc(C)c(NC(=O)/C=C/c2ccc(OC)c(COc3ccc(Br)cc3)c2)c1C`, the inhibition was 7.05% (inactive).
For the compound `O=C(COc1coc(CN2CCN(c3ccccc3)CC2)cc1=O)Nc1ccccc1F`, the inhibition was 11.8% (inactive).
For `O=C(Nc1ccccc1C(F)(F)F)c1cc(-c2ccc(O)cc2)on1` the value was 32% (inactive); for `CCc1ccc(NC(=O)NC(C)c2ccc3c(c2)OCO3)cc1` (centres undefined), 24.3% (inactive).
For `CCc1noc(C)c1C(=O)Nc1nc2ccc(OC)cc2s1`, the inhibition is 70.8% (active).
On to `CC[C@@H](C)[C@H](NC(=O)CCc1c(C)c2cc3c4c(oc3c(C)c2oc1=O)CCCC4)C(=O)O`, for which the inhibition is 17.7% (inactive).
Take `COc1cc(N2C(=O)CSC2=S)cc(OC)c1OC`: the inhibition was 58.3% (active).
With `Oc1ccc(/C=N/Nc2ccc(C(F)(F)F)cn2)cc1O`, the inhibition is 11.3% (inactive).
Consider `Oc1c(Cl)cc(Cl)c(Cl)c1Cc1c(O)c(Cl)cc(Cl)c1Cl`, for which the inhibition was 95.9% (active).
For `O=C(CN1C(=O)/C(=C\c2ccc(C(F)(F)F)cc2)Sc2ccccc21)NCc1ccco1` the value was -3.88% (inactive).
In the case of `CC1CCN(C(=S)NC(=O)c2ccccc2Br)CC1`, the inhibition is 15.7% (inactive).
In the case of `Cc1noc(C)c1CSCC(=O)Nc1nc2ccc(Oc3ccccc3)cc2s1`, the inhibition is 9.07% (inactive).
With `CN(C(=O)c1ccccn1)c1nnc(-c2ccccn2)s1`, the inhibition is 9.46% (inactive).
With `Cc1ccc(C(c2sc3nc(C)nn3c2O)N2CCN(c3ccccc3)CC2)cc1` (centres undefined), the inhibition is -2.77% (inactive).
Turning to `Cc1cccc(C(=O)OC(C)C(=O)NC2CCCc3ccccc32)c1O` (centres undefined), the inhibition is 11.6% (inactive).
Turning to `CCc1cc(C(=O)Nc2nnc(C3CC3)s2)sc1C`, the inhibition was 52% (active).
Consider `Cn1c(COc2ccc(Cl)cc2)nc2ccccc2c1=O`, for which the inhibition was 35.3% (inactive).
Turning to `CCc1cccc(OC2OC(CO)C(O)C(O)C2NC(C)=O)c1` (centres undefined), the inhibition is -4.24% (inactive).
For the compound `O=C(c1ccccc1)c1cc(-c2ccccn2)c(N2CCOCC2)s1`, the inhibition was -6.23% (inactive).
In the case of `Cc1cc(C(=O)Nc2nnc(C3CC3)s2)c(C)s1` it was 47.8% (inactive).
For `O=C(CSc1ccc(-c2ccc(-n3cccn3)cc2)nn1)Nc1ccc([N+](=O)[O-])cc1` the value was 51.4% (active); for `CC(C)NS(=O)(=O)c1ccc(OCC(=O)NC2CCCCCC2)cc1`, 10.4% (inactive).
In the case of `CCN(CC)CCCSc1nc2ccccc2s1`, the inhibition is 15.5% (inactive).
Regarding `CCCN(CC1CC1)C(=S)NC(=O)c1ccccc1Br`, the inhibition was 50.5% (active).
As for `Cc1sc2c(c1C)c(=O)n(-c1ccccc1)c1nncn21`, the inhibition is 2.84% (inactive).
On to `O=c1[nH]c(CCl)nc2cc(-c3ccc(Cl)cc3)sc12`, for which the inhibition was 2.25% (inactive).
Regarding `CSc1ccc(CN(C)CC(=O)NCc2ccc(F)cc2)cc1`, the inhibition was 30.5% (inactive).
In the case of `CC(C)C(=O)Nc1ccc2c(c1)oc1ccccc12` it was 56.7% (active); in that of `Cc1ccccc1C(=O)NC(=S)NC1CC1`, -9.47% (inactive).
As for `CCOc1ccc(C2/C(=C(/O)c3ccc4c(c3)CC(C)O4)C(=O)C(=O)N2CCCn2ccnc2)cc1` (centres undefined), the inhibition is 15.6% (inactive).
As to `CCN1CCN(c2sc(S(C)(=O)=O)nc2S(=O)(=O)c2ccc(Cl)cc2)CC1`, the inhibition is 2.79% (inactive).
For `COc1ccc(NC(=O)CN(C)C(=O)Cc2coc3cc(C)c(C)cc23)cc1` the value was 17.5% (inactive); for `COc1ccc(Cc2nnc(N/N=C/c3ccccc3O)[nH]c2=O)cc1OC`, 9.67% (inactive); for `CC(C)Sc1ncnc2c1cnn2-c1ccccc1`, 50.5% (active).
For the compound `CCc1noc(C)c1C(=O)Nc1nc(-c2ccccc2)cs1`, the inhibition was 45.9% (inactive).
As for `Cc1cc(=O)oc2cc(NC(=O)C(C)Oc3ccccc3)ccc12` (centres undefined), the inhibition is 10.8% (inactive).
`CCOC(=O)c1c(C)[nH]c(C(=O)OCC(=O)c2ccc(OC)cc2OC)c1C`: the inhibition was 22.6% (inactive).
For `CC(Sc1ncnc2c1cnn2-c1ccccc1)C(=O)Nc1ccc(N2CCOCC2)cc1` (centres undefined) the value was 8.39% (inactive).
For `COc1cc(OC)c(C(=S)N2CCCC2)cc1OC`, the inhibition was 16% (inactive).
In the case of `O=C(CSc1nnc2c(n1)[nH]c1ccccc12)NC1CCCCC1`, the inhibition was 18.6% (inactive).
Regarding `COc1ccccc1OCc1nc2ccccc2s1`, the inhibition is 59.6% (active).
With `Cc1onc(-c2c(Cl)cccc2Cl)c1C(=O)c1c[nH]c(C(=O)NC2CC2)c1`, the inhibition is 12.6% (inactive).
In the case of `O=C(Nc1ccc(S(=O)(=O)N2CCCCC2)cc1)C1CCN(C(=O)c2ccc(F)cc2)CC1`, the inhibition is 8.87% (inactive).
As for `CCN(CC)c1ccc(/C=N/NC(=O)c2cnccn2)c(O)c1`, the inhibition is 27.9% (inactive).
Consider `CC1CCN(Cc2nc3c(c(=O)n(C)c(=O)n3C)n2CCc2ccccc2)CC1`, for which the inhibition was 21.2% (inactive).
`CCOC(=O)C1CCN(Cc2c(C(=O)N3CCOCC3)nc3c(C)cccn23)CC1`: the inhibition is 9.59% (inactive).
For the compound `O=C(NC1CCC(O)CC1)c1ccccc1OCc1ccc(F)cc1` (centres undefined), the inhibition was 1.97% (inactive).
Regarding `CS(=O)(=O)N(Cc1nc2sc3c(c2c(=O)[nH]1)CCCC3)C1CCCCC1`, the inhibition was 19.1% (inactive).
Take `CN(C)/C=C1/Nc2ccccc2C1=O`: the inhibition was 12% (inactive).
For the compound `O=C(NCc1ccc2c(c1)OCO2)c1sccc1Br`, the inhibition was 40.9% (inactive).
In the case of `CCOc1ccc(N(C(=O)c2snc(C(N)=O)c2N)C(C(=O)NCC2CCCO2)c2c[nH]c3ccccc23)cc1` (centres undefined) it was 10.6% (inactive); in that of `CC(=O)c1c(C)[nH]c(C(=O)COc2ccc3c(C)cc(=O)oc3c2)c1C`, 17.5% (inactive).
For `CCCCCCC12CCC(C(=O)O)(CC1)CC2` the value was 54.3% (active); for `CC(Sc1ccccc1F)C(=O)Nc1cccc(S(=O)(=O)N2CCOCC2)c1` (centres undefined), 6.56% (inactive).
Consider `Cc1ccnc(Nc2nc3ccccc3s2)n1`, for which the inhibition is 53.7% (active).
For the compound `COc1ccc(C2Nc3ccccc3C(=O)N2c2ccc(Cl)cc2)cc1Cn1cc([N+](=O)[O-])cn1` (centres undefined), the inhibition is 1.4% (inactive).
For `CC(C)C(=O)Nc1ccc2oc(=O)ccc2c1` the value was -3.79% (inactive); for `CCN(CC)c1ccc(/C=N/Nc2nc(C)cc(C)n2)c(O)c1`, 58.1% (active); for `O=C(CSc1nnc(-c2ccccc2O)o1)NC1CCCCC1`, 35.2% (inactive).
For `C=CCn1c(CNS(=O)(=O)c2ccc(Br)cc2)nnc1SC` the value was 14.4% (inactive); for `COc1ccc(CCNS(=O)(=O)c2ccc(Cl)s2)cc1OC`, 11% (inactive).
With `Cc1cc(NC(=O)c2ccc(F)cc2)ccc1NC(=O)c1ccco1`, the inhibition was 12.3% (inactive).
For `CCn1c(=S)sc2c(=O)n(CC(=O)Nc3ccc(OC)cc3)c(C)nc21`, the inhibition is 18.2% (inactive).
On to `O=C(CCC(=O)c1cccs1)Nc1nc2ccccc2s1`, for which the inhibition was 3.03% (inactive).
In the case of `O=C(Nc1cc(S(=O)(=O)N2CCCCC2)ccc1Cl)C1COc2ccccc2O1` (centres undefined) it was 4.78% (inactive).
In the case of `O=C(Oc1cccc(O)c1)C1CCCCC1` it was 9.17% (inactive); in that of `CCSc1nc2sc3c(c2c(=O)n1-c1ccc(C)cc1)CCN(C)C3`, 58.9% (active); in that of `Oc1ccc(Br)cc1/C=N/Nc1ccccn1`, 51.7% (active).
Consider `COc1cccc(C(=O)NC(=O)Nc2nc(C)cc(C(F)(F)F)n2)c1`, for which the inhibition is 6.49% (inactive).
For the compound `Cc1cc(Cl)nc(NC(=O)Nc2cccc(Cl)c2)n1`, the inhibition is 25.9% (inactive).
As for `CCCn1nc(C(=O)N2CCCc3ccccc32)c2ccccc2c1=O`, the inhibition is 12.6% (inactive).
Take `CCn1nc(C(=O)NNS(=O)(=O)c2cc(/C=C/C(=O)O)cc(OC)c2OC)c2ccccc2c1=O`: the inhibition was -0.224% (inactive).
Turning to `Cc1ccc(-c2cn(S(=O)(=O)c3cccc([N+](=O)[O-])c3)nc2N)cc1`, the inhibition is -10.8% (inactive).
Regarding `CC1(C)Cc2c(sc3nc(SCC(=O)NCc4ccccc4)n(-c4ccccc4)c(=O)c23)CS1`, the inhibition was -8.33% (inactive).
In the case of `O=C(NNC(=O)c1ccco1)Nc1ccccc1` it was 8.53% (inactive).
As to `O=C(CSc1ccc([N+](=O)[O-])cn1)Nc1ccc(N2CCOCC2)cc1`, the inhibition is -5.97% (inactive).
For the compound `CC(C)(c1ccccc1)c1ccc(OCCN2CCCC2)cc1`, the inhibition was 31.2% (inactive).
For `O=C(NCc1ccc2c(c1)OCO2)c1c(O)nc2sccn2c1=O` the value was 56% (active); for `Cc1c(C(=O)Nc2ccccn2)oc2ccc(Br)cc12`, 28.4% (inactive); for `O=C(Nc1ccccc1)c1cc2ccccc2[nH]1`, 58.5% (active).
As to `C=CCn1c(=O)c(C(=O)Nc2ncccc2O)c(O)c2ccccc21`, the inhibition is 22.7% (inactive).
Consider `Cc1ccc(OCc2nc3ccccc3n2C)cc1`, for which the inhibition was 62.3% (active).
`COc1ccccc1C(=O)COC(=O)CSCC(=O)Nc1cc(C)on1`: the inhibition was 15.5% (inactive).
For `O=C1C=C(c2ccc(Cl)cc2)C(=O)N1Nc1ccccc1` the value was 74.6% (active).
In the case of `Cc1ccc(-n2cnc3ncnc(-c4ccccc4)c32)cc1` it was 7.02% (inactive); in that of `O=C(CC(Cc1ccccc1)C(=O)O)NCCc1ccc2c(c1)OCO2` (centres undefined), 20.5% (inactive).
For `Cc1nc2ccccc2nc1N/N=C/c1ccc(O)cc1O`, the inhibition is 2.73% (inactive).
Turning to `CC(NC(=O)c1cc2cc(Cl)ccc2oc1=N)c1ccccc1` (centres undefined), the inhibition is 14.4% (inactive).
In the case of `O=C1Nc2ccccc2/C1=C/c1ccnc2ccccc12` it was 17.6% (inactive); in that of `O=C(COc1cccc(F)c1)Oc1ccc(C(=O)c2ccccc2)cc1`, -40.2% (inactive).
Regarding `O=C(COc1ccc(Br)cc1F)NC1CCN(Cc2ccccc2)CC1`, the inhibition is 23% (inactive).
Take `CCOP(=O)(OCC)C(Nc1cccc(C)c1)c1ccc(F)cc1` (centres undefined): the inhibition was 3.8% (inactive).
Take `CC(=O)N1CCN(CCN=CC2=C(O)CC(C)(C)CC2=O)CC1`: the inhibition was 32.1% (inactive).
Regarding `C=C(C)c1cccc(C(C)(C)NC(=O)NCCN(CC)CC)c1`, the inhibition is 5.58% (inactive).
Take `Cc1onc(-c2ccccc2Cl)c1C(=O)OCc1nnc(-c2ccccc2)o1`: the inhibition was 27.8% (inactive).
For the compound `Cc1nn(CCOc2ccccc2)c(=O)n1-c1ccccc1F`, the inhibition is -0.993% (inactive).
As to `Cc1ccc(O)c(NC(=O)c2cc(-c3ccco3)on2)c1`, the inhibition is 56.4% (active).
For the compound `CCCC(=O)N=c1sc2cccc(F)c2n1C`, the inhibition is 35.5% (inactive).
For `CCCCCCCCCCCC(=O)O`, the inhibition was 12.3% (inactive).
